The values that follow come from PubChem BioAssay (NCI).

Assay [1] is described as follows: NCI Yeast Anticancer Drug Screen. Data for the rad50 strain (AID 155).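 Note: 0% = growth of vehicle-only cultures of the same strain.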 The note with it: S. cerevisiae rad50 strain growth inhibition; at 50.0 µM; active compounds read high. An outline of the steps:
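Compounds were tested on a yeast strain with an engineered DNA damage repair alteration; the reported value is growth inhibition normalised to vehicle treatment.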

Assay [2] is described as follows: NCI Yeast Anticancer Drug Screen. Data for the mec2-1 strain (AID 157). Conditions: S. cerevisiae mec2-1 strain, at 50.0 µM, active compounds read high. In short, it runs like this: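 Growth inhibition is read against vehicle-treated controls after compound exposure of the mec2-1 yeast strain, which is defective in DNA damage repair or cell cycle control.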
The nature of assay [3]: NCI Yeast Anticancer Drug Screen. Data for the sgs1 mgt1 strain (AID 161).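 Note: 0% = growth of cultures given vehicle only.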 The note with it: S. cerevisiae sgs1 mgt1 strain, at 50.0 µM, active compounds read high. An outline of the steps:
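Percent growth inhibition was derived by comparing compound-exposed mutant yeast with vehicle-exposed cultures. The strain carries alterations in DNA damage repair.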

The nature of assay [4]: NCI Yeast Anticancer Drug Screen. Data for the cln2 rad14 strain (AID 165).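 Note: 0% = growth equal to vehicle treated cultures.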 The note with it: S. cerevisiae cln2 rad14 strain, at 50.0 µM, active compounds read high. In short, it runs like this:
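Growth inhibition, relative to vehicle-treated controls, is the read-out. The test organism is a yeast strain with defined genetic alterations, cln2 rad14.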

A short description of assay [5]: NCI Yeast Anticancer Drug Screen. Data for the bub3 strain (AID 167). Conditions: S. cerevisiae bub3 mutant strain, at 50.0 µM, active compounds read high. An outline of the steps: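 Growth of a checkpoint-deficient yeast mutant is measured after compound exposure. Values represent inhibition relative to vehicle.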
The nature of assay [6]: NCI Yeast Anticancer Drug Screen. Data for the mlh1 rad18 strain (AID 175). The note with it: S. cerevisiae mlh1 rad18 strain growth inhibition; at 50.0 µM; active compounds read high. In short, it runs like this:
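Cells of a genetically altered yeast strain, deficient in DNA damage repair, were treated with compound. Their growth was then compared with that of vehicle-treated cultures to give inhibition.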

About 79,000 compounds went through this panel and 15% of them were active in at least one assay; those are over-represented in the sample as a whole. Unmarked numbers belong to inactive results. Active and inactive are the calls of the source. Cut-off read from the data, not from the text of the source: active = growth inhibition above about 70%; inactive = the rest.

Turning to `Nc1nc(N)c(N=Nc2ccc(S(=O)(=O)O)cc2)c(N)n1`, the growth inhibition in assay [1] was -5.35%; in assay [2], -5.3%; in assay [3] it was 4.25%; in assay [4], -21.1%; in assay [5], 2%; in assay [6], 10.5%.

Take `CC1(C)CCCC/C1=N\O`: the growth inhibition was 5.5% in assay [1]; 24.2% in assay [2]; 3.8% in assay [3]; 24.4% in assay [4]; 23.2% in assay [5]; 3.3% in assay [6].

With `COc1ccccc1NC(=O)C(/C=N/C(N)=S)=C(\C)O`, the growth inhibition in assay [1] is -20.1%; in assay [2], -6.5%; in assay [3] it was -33.1%; in assay [4], 7.6%; in assay [5], -3.65%; in assay [6], -14.4%.

As for `Cc1ccc(Sc2cc([N+](=O)[O-])cc(Sc3ccc(C)cc3)c2Sc2ccc(C)cc2)cc1`, the growth inhibition is 22.2% in assay [1]; -24.7% in assay [2]; 10.4% in assay [3]; 5.25% in assay [4]; 1.35% in assay [5]; -11.7% in assay [6].

Turning to `CC(C)N(C(=O)c1ccc([Si](C)(C)C)c(C(=O)N(C(C)C)C(C)C)n1)C(C)C`, the growth inhibition in assay [1] was 30.6%; in assay [2], 19.8%; in assay [3], 20.9%; in assay [4], 9.4%; in assay [5], 0.1%; in assay [6], 28.5%.

Take `CCCCN(CCCC)CCC(O)c1ccc(OC)c2ccccc12` (stereo not given): the growth inhibition in assay [1] was 44.6%; in assay [2] it was 4.55%; in assay [3], 56.2%; in assay [4], 57.4%; in assay [5] it was 16.4%; in assay [6] it was 49.7%.

On to `CN1N=C(c2ccccc2)C(C(c2ccccc2[N+](=O)[O-])C2C(=O)N(C)N=C2c2ccccc2)C1=O` (stereo not given), for which the growth inhibition in assay [1] is 46.8%; in assay [2] it was 34.6%; in assay [3], 8.5%; in assay [4] it was 3.4%; in assay [5] it was -3.4%; in assay [6], -2.1%.

On to `N#CCCN(CCC#N)c1ccc(CC2C(=O)N(c3cccc(S(=O)(=O)O)c3)N=C2C(=O)O)cc1` (stereo not given), for which the growth inhibition in assay [1] is -19.4%; in assay [2], -26.8%; in assay [3], -23.1%; in assay [4], 6.65%; in assay [5] it was -15.9%; in assay [6], -32.1%.

Consider `COc1cccc(Nc2nc(N)nc(N)c2N)c1`, for which the growth inhibition in assay [1] was -4.2%; in assay [2], -35.8%; in assay [3] it was -6.3%; in assay [4], 10.1%; in assay [5] it was -19.6%; in assay [6], 14%.

Regarding `CCOC(=O)c1c(O)csc1C`, the growth inhibition in assay [1] is -7.75%; in assay [2] it was -6.35%; in assay [3] it was -7.45%; in assay [4], -14.2%; in assay [5], -6.05%; in assay [6] it was -8.15%.

Consider `COC(=O)C1=C(\N2CCOCC2)CCCC/C=C\1C(=O)OC`, for which the growth inhibition in assay [1] is -2.55%; in assay [2], 1.15%; in assay [3] it was -4.9%; in assay [4], -10.3%; in assay [5] it was 3.65%; in assay [6], -4.5%.

`CCCCCCCOC(=O)C(CC)CC`: the growth inhibition in assay [1] is 6.8%; in assay [2], -6.45%; in assay [3], 5.45%; in assay [4], 2.85%; in assay [5], 2.65%; in assay [6], 6.45%.

Turning to `COC(=O)/C=C1\C(=O)c2ccccc2-c2ccccc21`, the growth inhibition in assay [1] was 35.8%; in assay [2], 35.4%; in assay [3] it was 13.9%; in assay [4], 20.3%; in assay [5], 25.4%; in assay [6] it was 51.6%.

Take `N#CC(C#N)=Cc1cccc(Oc2ccccc2)c1`: the growth inhibition is 57.1% in assay [1]; -2.8% in assay [2]; 9.6% in assay [3]; 8.65% in assay [4]; -8.65% in assay [5]; -15.7% in assay [6].

Consider `CN(c1ccccc1)S(=O)(=O)c1ccc([N+](=O)[O-])cc1`, for which the growth inhibition was -13.4% in assay [1]; -52.7% in assay [2]; 6.75% in assay [3]; -7.1% in assay [4]; 21.8% in assay [5]; -5.45% in assay [6].

For the compound `CCCC(=O)Oc1ccc(C(C)(C)C)cc1C`, the growth inhibition was -5.65% in assay [1]; -19.1% in assay [2]; 3.4% in assay [3]; -19.3% in assay [4]; -0.5% in assay [5]; -8.6% in assay [6].

As to `CCC(=C(c1ccc(OCc2ccccc2)cc1)c1ccc(OCc2ccccc2)cc1)c1ccc(OC)cc1`, the growth inhibition is 14.7% in assay [1]; -24.2% in assay [2]; 9.45% in assay [3]; -0.3% in assay [4]; -20.8% in assay [5]; -14.3% in assay [6].

For `CCc1ncc(C)[nH]1`, the growth inhibition was 0.55% in assay [1]; -13.8% in assay [2]; -6.35% in assay [3]; -0.15% in assay [4]; -12.1% in assay [5]; -8.8% in assay [6].

As for `OC(CCN1CCC2CCC(C2)C1)(c1ccccc1)c1ccco1` (stereo not given), the growth inhibition in assay [1] is 7.75%; in assay [2], -3.15%; in assay [3], -5.25%; in assay [4] it was -15.6%; in assay [5] it was -0.05%; in assay [6] it was -4.75%.

As to `O=C(Nc1ccccc1[N+](=O)[O-])C(=O)C(C(=O)c1ccccc1-c1ccccc1)C1OC(=O)c2ccccc21` (stereo not given), the growth inhibition in assay [1] is 10.9%; in assay [2] it was 0.6%; in assay [3], 6.05%; in assay [4], -51.4%; in assay [5] it was 2.3%; in assay [6] it was 9.55%.

Regarding `N#CCC(=O)O`, the growth inhibition is -0.2% in assay [1]; 6.5% in assay [2]; -4.3% in assay [3]; 2.05% in assay [4]; -3.2% in assay [5]; -9% in assay [6].

Take `CC/C=C/CC(=O)NCc1ccc(O)c(OC)c1`: the growth inhibition is 5.45% in assay [1]; -1.15% in assay [2]; -7.95% in assay [3]; 48.3% in assay [4]; -2.9% in assay [5]; -16.7% in assay [6].

On to `CS(=O)(=O)OC1COCOC1C1OCOCC1OS(C)(=O)=O` (stereo not given), for which the growth inhibition was 7.8% in assay [1]; 1.35% in assay [2]; 10.5% in assay [3]; -10.4% in assay [4]; -6% in assay [5]; -0.55% in assay [6].

In the case of `NC(=O)NC(=O)Cc1ccc([N+](=O)[O-])cc1`, the growth inhibition was 5.1% in assay [1]; 0.1% in assay [2]; 5.1% in assay [3]; -5.15% in assay [4]; 6.25% in assay [5]; -0.35% in assay [6].

With `NC(=O)c1cn[nH]c1N`, the growth inhibition in assay [1] is 4.05%; in assay [2], 6.2%; in assay [3], 14.2%; in assay [4], -29.6%; in assay [5], -3.4%; in assay [6], 0.55%.

Consider `NCCCN=c1ccc2c3c1c(O)c1c(O)ccc(=O)c1c3[nH]n2CCNCCO`, for which the growth inhibition in assay [1] was 89.1% (active); in assay [2], 35.1%; in assay [3], 33.3%; in assay [4], 17.9%; in assay [5], 28.6%; in assay [6] it was 36.2%.

As for `OC(CCN1CC2CCC(CC2)C1)(Cc1ccccc1)c1ccc(F)cc1` (stereo not given), the growth inhibition was -3.8% in assay [1]; -7.9% in assay [2]; 23.1% in assay [3]; -5.15% in assay [4]; 22.6% in assay [5]; -7.25% in assay [6].

In the case of `CC(C)C1CC(O)C(C)C(C(C)C)C1` (stereo not given), the growth inhibition in assay [1] is 4.05%; in assay [2] it was -17.5%; in assay [3], -12.9%; in assay [4], -28.2%; in assay [5] it was -1.65%; in assay [6] it was -20.6%.

In the case of `COc1cc(/C=C2/Cc3ccccc3C2=O)ccc1O`, the growth inhibition in assay [1] was 47%; in assay [2] it was 24.1%; in assay [3], 20.4%; in assay [4], 22.9%; in assay [5] it was 26.7%; in assay [6], 26.6%.

For the compound `O=C1CCC(=O)N1n1c(Cc2ccc(Cl)cc2)n[nH]c1=O`, the growth inhibition in assay [1] was 17.4%; in assay [2], 8.5%; in assay [3], 19.1%; in assay [4] it was 4.85%; in assay [5], 12.8%; in assay [6], -44.6%.

As to `S=C(Oc1ccccc1)Oc1ccc2ccccc2c1`, the growth inhibition in assay [1] is 9.7%; in assay [2], -6.8%; in assay [3], -9.7%; in assay [4], -6.55%; in assay [5] it was 15.3%; in assay [6], -11.6%.

Regarding `CCN(CC)CCCNc1cccc2nc(Cl)ccc12`, the growth inhibition in assay [1] is 12.1%; in assay [2], 18.6%; in assay [3], 37.2%; in assay [4], 24.5%; in assay [5], 2.65%; in assay [6], 9.25%.

For `Clc1ncc(-c2ccccc2)nc1Cl`, the growth inhibition is 49.5% in assay [1]; 11.4% in assay [2]; 0.6% in assay [3]; 1.25% in assay [4]; 1.75% in assay [5]; 14.9% in assay [6].

As to `CC(=O)Nc1cccc(Cl)c1`, the growth inhibition in assay [1] was -2.25%; in assay [2], -24.5%; in assay [3], -0.2%; in assay [4] it was -4.8%; in assay [5], -1.45%; in assay [6], 6.5%.

For the compound `O=C(NC(=S)OC1CCCC1OC(=S)NC(=O)c1ccccc1)c1ccccc1` (stereo not given), the growth inhibition in assay [1] was -21.5%; in assay [2], -12.6%; in assay [3], -10.1%; in assay [4] it was 14.5%; in assay [5], -13.2%; in assay [6] it was -33.7%.

As to `C=CCC1=C(C)C[C@@H]2CCC(=O)C=C12`, the growth inhibition in assay [1] was 9.05%; in assay [2], -24.9%; in assay [3], -8.5%; in assay [4], 11.2%; in assay [5] it was -13%; in assay [6] it was 5.5%.

With `CCOC(=O)c1ccc(NC(=S)N2CCOCC2)cc1`, the growth inhibition is 13.1% in assay [1]; 6.8% in assay [2]; 14.8% in assay [3]; 8.7% in assay [4]; 2.55% in assay [5]; -2.8% in assay [6].

With `CN(C)c1ccc(/C=N/NC(=O)c2ccccc2NC(=O)c2ccc(Cl)cc2)c(Cl)c1`, the growth inhibition was 1.4% in assay [1]; 0.45% in assay [2]; 19.9% in assay [3]; -6.3% in assay [4]; -6.1% in assay [5]; 0.5% in assay [6].

With `CC(C)OC(=O)CC#N`, the growth inhibition is -4.55% in assay [1]; -9.55% in assay [2]; -7.7% in assay [3]; -28.7% in assay [4]; 0.6% in assay [5]; 14.8% in assay [6].

In the case of `CCOC(=O)C1=C(C)N(c2ccccc2)C2=C(C(=O)N(c3ccccc3)C2c2ccccc2)C1c1ccccc1` (stereo not given), the growth inhibition in assay [1] is 9.9%; in assay [2], -13.8%; in assay [3], 9.25%; in assay [4], 15%; in assay [5] it was -21.7%; in assay [6], 7.2%.
